# Sampled rows, rich in hits. Any-hit rate of the full collection: about 2.9%.
# EPAC1 ag val – validation of human EPAC1 agonists. O95398. EPAC1 Rap1b BODIPY-GDP exchange, fluorescence. Potency, µM, most hits filed as activators. actives 1% (n = 16,000). AID 1645883; note: nearly all actives have a fitted effect of over 70% in size
# EPAC2 antag – human EPAC2 antagonism, validation. EPAC2 Rap1B BODIPY-GDP exchange, fluorescence. Potency, µM (top dose mostly 112 µM), actives largely listed as inhibitors. actives 1.7% (n = 16,000). AID 1645886; note: nearly all actives have a fitted effect of over 40% in size
#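 Fluorescent exchange read-out: 100 nM EPAC2 with 250 nM RAP1B–BODIPY-GDP and 50 uM GDP; BODIPY-GDP release lowers fluorescence. Read at 480/540 nm every 5 min for 30 min at room temperature; normalized to 6.5 mM cAMP.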
# Hits are given with their value; – = inactive; ? = inconclusive; ! = not confirmed by another sample. Calls come from the whole dose curve; as a rule, active = well fitted curve in the direction sought with a large enough effect; inconclusive = small, poorly fitted or top-dose-only effect, or another doubt; inactive = no such curve, though single readings can be large; an effect the other way counts as inactive or inconclusive.
SMILES,EPAC1 ag val,EPAC2 antag
COc1ccc2c(c1)OCC(Cc1ccc(OC)c(OC)c1)C2=O (centres undefined),?,45µM
Cc1[nH]c2ccccc2c1/C=C/c1cnc2ccccc2n1,–,–
CC(=O)Nc1cc(C(=O)N2CC3(C)CC2CC(C)(C)C3)cc2ncn(CCc3ccccn3)c12 (centres undefined),–,–
Nc1ncnc2c1nc(Sc1ccc(Cl)cc1)n2[C@H]1OC2COP(=O)(O)O[C@@H]2C1O (some centres undefined),0.18µM,0.5µM
COC(=O)C[C@H]1c2ccc(C(F)(F)F)cc2S(=O)(=O)N1Cc1ccccc1,–,25µM
Nc1ncnc2c1nc(Br)n2[C@@H]1O[C@H]2COP(=O)(O)O[C@@H]2[C@@H]1O,?,1.3µM
COc1ccc(SC[C@H](Cc2ccccc2)N2CC[C@@H](C)CCC2=O)cc1,–,40µM
Cc1onc(-c2ccc3c(c2)OCO3)c1-c1ccc2[nH]ccc2c1,100µM,?
CC(C)CCC[C@@H](C)[C@H]1CC(=O)C2=C3CC[C@H]4C[C@@H](O)CC[C@]4(C)[C@H]3CC[C@@]21C,–,–
COc1ccc(CN2CCC3(CC2)c2ccccc2[C@@H](NC(=O)c2ccccc2)[C@@H]3O)cc1O,–,–
CC(C)(Sc1ccc(CCN(CCCCC2CCCCC2)C(=O)NC2CCCCC2)cc1)C(=O)O,–,45µM!
CN(C)c1ccc(/C=C/c2ccnc3c2ccc2c(/C=C/c4ccc(N(C)C)cc4)ccnc23)cc1,–,?
O=C1CCN(Cc2ccccc2)CCN1[C@H](COc1ccccc1)Cc1ccccc1,–,79µM
CC(O)[C@@H]1NC(=O)[C@H](Cc2ccccc2)NC(=O)[C@H](C(C)O)NC(=O)[C@H](CCCCN)NC(=O)[C@H](Cc2c[nH]c3ccccc23)NC(=O)[C@H](Cc2ccccc2)NC(=O)[C@H](Cc2ccccc2)NC(=O)[C@H](CC(N)=O)NC(=O)[C@H](CCCCN)NC(=O)[C@@H](NC(=O)CNC(=O)[C@H](C)N)CSSC[C@@H](C(=O)O)NC(=O)[C@H](CO)NC1=O (some centres undefined),–,–
CC1(C)[C@@H](O[C@H]2O[C@H](C(=O)O)[C@@H](O)[C@H](O)[C@H]2O[C@@H]2O[C@H](C(=O)O)[C@@H](O)[C@H](O)[C@H]2O)CC[C@]2(C)[C@H]3C(=O)C=C4[C@@H]5C[C@@](C)(C(=O)O)CC[C@]5(C)CC[C@@]4(C)[C@]3(C)CC[C@@H]12,–,?
COC[C@H](c1ccc(C(F)(F)F)cc1)N1CCN(C2(C)CCN(C(=O)c3c(C)ncnc3C)CC2)C[C@H]1C,–,–
COC(=O)[C@]12CCC(C)(C)C[C@@H]1[C@@H]1C(=O)C=C3[C@@]4(C)C=C(C#N)C(=O)C(C)(C)[C@@H]4CC[C@@]3(C)[C@]1(C)CC2,–,?
O=C(Nc1ccc(/C=C/c2ccc(NC(=O)c3cc(S(=O)(=O)O)c4cccnc4c3O)cc2S(=O)(=O)O)c(S(=O)(=O)O)c1)c1cc(S(=O)(=O)O)c2cccnc2c1O,?,22µM
Cc1onc(-c2c(F)cccc2Cl)c1C(=O)N[C@@H]1C(=O)N2[C@@H]1SC(C)(C)[C@@H]2C(=O)O,–,–
Cc1c(C(=O)NCC2COCCO2)cnn1-c1ncc2c(n1)-c1ccccc1CC2 (centres undefined),–,–
Cc1ccc(SC[C@H](C)CN2CC[C@H](C)CCC2=O)cc1,–,?
COc1ccc2c(c1)OCC(Cc1ccc(OC)c(OC)c1)C2O (centres undefined),–,?
Clc1cccc(C(c2ccc3nc[nH]c3c2)n2ccnc2)c1 (centres undefined),–,–
COc1ccc(C(=O)c2ccccc2)c(O)c1,–,40µM!
CC(C)C[C@H](NC(=O)[C@@H](Cc1c[nH]c2ccccc12)NC(=O)[C@H](Cc1ccc(O)cc1)NC(=O)[C@H](CO)NC(=O)[C@H](Cc1c[nH]c2ccccc12)NC(=O)[C@H](Cc1cnc[nH]1)NC(=O)[C@@H]1CCC(=O)N1)C(=O)N[C@@H](CCCN=C(N)N)C(=O)N1CCC[C@@H]1C(=O)NCC(N)=O,–,–
SMILES,EPAC1 ag val,EPAC2 antag
COc1cccc(-c2nc3cc(SC)ccc3cc2CN(C(=O)c2sccc2C)C2CC2)c1,?,40µM
OC1(c2cccnc2)CCN(Cc2ccc3c(c2)CN(Cc2cccc(C(F)(F)F)c2)CCO3)CC1,–,–
COc1ccc2[nH]cc(CCNc3ncnc4ccc(-c5cccc(C#N)c5)cc34)c2c1,–,–
CCOC(=O)C[C@H]1c2ccccc2S(=O)(=O)N1Cc1cc(OC)c(OC)c(OC)c1,–,–
COc1ccc2[nH]cc(CCNc3nc(-c4cccc(C#N)c4)nc4ccccc34)c2c1,112µM,–
CN(C)c1ccc(/C=C/c2ccnc3c(-c4ccccc4)cccc23)cc1,?,–
CCOC(=O)N1CCN(Cc2ccc3c(c2)CN(C(=O)c2noc4c2CCCC4)CCO3)CC1,–,–
CC(CCc1ccc(O)cc1)N1CCOc2c(O)cc(-c3nc4ccccc4s3)cc2C1 (centres undefined),–,–
O=C(NCC1Cc2cc(-c3cnc4ccccc4c3)cc(F)c2O1)c1cnsn1 (centres undefined),–,–
COCC(=O)N1CCC2(CCCN(C(=O)Nc3cccc(C#N)c3)C2)CC1,–,–
NC(Cc1ccccc1)C(=O)O (centres undefined),–,–
CN(Cc1ccco1)c1ncnc2ccc(-c3cccnc3)cc12,–,–
Cc1ccccc1-c1ccc2ncnc(N(C)Cc3ccco3)c2c1,100µM,20µM
C[C@]12CC[C@@H]3c4ccc(O)cc4CC[C@H]3[C@@H]1CC[C@@H]2OC(=O)CCC1CCCC1,?,–
CN(Cc1ccco1)c1ncnc2ccc(-c3ccc4c(c3)OCO4)cc12,–,35µM
CCOc1ccc2nc3cc(N)ccc3c(N)c2c1,–,?
Cc1c(C(=O)N2CC3CCC2C3)sc2ncnc(NCCc3c[nH]c4ccccc34)c12 (centres undefined),–,–
Cc1ccc2ccccc2n1,–,–
COc1ccccc1C(=O)N[C@@H]1c2ccccc2C2(CCN(Cc3ccc4c(c3)OCO4)CC2)[C@H]1O,–,?
CCCN1CCC(=O)N([C@H](COc2ccccc2)Cc2ccccc2)CC1,–,–
CC(=O)N1CCC2(CC1)CCN(C(c1ccccc1)c1ccccc1)CC2,–,–
Cc1cccc(CN2Cc3cccc4c3[C@H](C=CC4)CC2=O)c1,–,32µM
CCCC(=O)O[C@]1(C(=O)COC(=O)CC)[C@@H](C)C[C@H]2[C@@H]3CCC4=CC(=O)C=C[C@]4(C)[C@@]3(F)[C@@H](O)C[C@@]21C,–,–
O=c1c(-c2cc(F)cc(F)c2)nc2cnc(N3CCNCC3)nc2n1Cc1ccc(F)cc1,?,50µM
CC(=O)N1CCC2(CCCN(C(c3ccccc3)c3ccccc3)C2)CC1,–,32µM
CO[C@H]1C[C@H](O[C@H]2[C@H](C)O[C@@H](O[C@@H]3/C(C)=C/C[C@@H]4C[C@@H](C[C@]5(C=C[C@H](C)[C@@H](C6CCCCC6)O5)O4)OC(=O)[C@@H]4C=C(C)[C@@H](O)[C@H]5OC/C(=C\C=C\[C@@H]3C)[C@]54O)C[C@@H]2OC)O[C@@H](C)[C@@H]1O,–,–

# Source: PubChem BioAssay (National Center for Advancing Translational Sciences (NCATS))
